From PubChem BioAssay (Tox21) come the findings set out here.

Structures are written as SMILES. Values joined by “and” are separate entries in the source; they are usually repeats but may differ in a detail not shown here. Equal entries are not always repeated. Records with an inconclusive call do not appear. Where a structure was tested more than once in an assay, its records may differ in their call. Active and inactive are the calls of the source. Unless noted, calls come from the whole dose curve; as a rule, active = well fitted curve in the direction sought with a large enough effect in the repeat runs; inconclusive = weak or mixed curves; inactive = no such curve, though single readings can be large; an effect the other way counts as inactive or inconclusive.

Experiment [1] is described as follows: qHTS assay to identify small molecule agonists of the androgen receptor (AR) signaling pathway in the presence of an antagonist - cell viability counter screen (AID 1259379). Note: nearly all actives have a fitted effect of over 25% in size. Note: potency is the fitted concentration of half-maximal effect. Put shortly: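 MDA-kb2 cells (MMTV-luciferase, AR/GR), 3,000/well, 5 h attachment, then 3.0 µM nilutamide (final) and compounds at 15 concentrations. Viability by CellTiter-Fluor fluorescence after 16 h at 37 °C, 0% CO2, in the reporter wells.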

The nature of experiment [2]: qHTS assay to identify small molecule agonists of the estrogen receptor beta (ER-beta) signaling pathway - cell viability counter screen (AID 1259380). Note: nearly all actives have a fitted effect of over 30% in size. Note: potency is the fitted concentration of half-maximal effect. Summed up:
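ER-beta-UAS-bla HEK293T cells in medium with 2% charcoal-stripped FBS, pre-incubated 6 hr, then treated 16 hr at 37C. Cytotoxicity read in the same wells by CellTiter-Glo luminescence after 30 min at room temperature.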
On the technique in general: qHTS replaces the single test concentration by a dilution series.

A short description of experiment [3]: qHTS assay to identify small molecule antagonists of the estrogen receptor beta (ER-beta) signaling pathway - cell viability counter screen (AID 1259382). Note: nearly all actives have a fitted effect of over 55% in size. Note: potency is the fitted concentration of half-maximal effect. Put shortly:
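ER-beta-UAS-bla HEK293T cells in 2% charcoal-stripped FBS medium, treated with compound plus 1 nM 17-beta-estradiol for 16 h at 37C. Viability read by CellTiter-Glo luminescence after 30 min at room temperature in the same wells.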

Experiment [4] addresses Estrogen receptor (Homo sapiens) (UniProt P03372). The experiment is described as follows: qHTS assay to identify small molecule agonists of the estrogen receptor alpha (ER-alpha) signaling pathway in the presence of an antagonist (AID 1259383; calls by dose curve; note: top concentration of the series differs between compounds; nearly all actives have a fitted effect of over 15% in size). Summed up: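 VM7Luc4E2 cells express endogenous full-length ER-alpha with an ERE-luciferase reporter and were hormone-deprived for 5 days. Compounds at 15 concentrations were added with 10.0nM ICI-182,780 for 22hr at 37C. Luminescence was read with ONE-Glo.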

A short description of experiment [5]: qHTS assay to identify small molecule agonists or antagonists of the thyroid stimulating hormone receptor (TSHR) signaling pathway - wild type cell line counter screen (AID 1259384; calls by dose curve). Put shortly: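 Counter screen in untransfected Hek293: compounds (15-point titration, triplicate) plus phosphodiesterase inhibitor Ro20-1724 added after 18 h plating; 30 min RT. Intracellular cAMP via competitive d2/cryptate immunoassay, 1 h incubation.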

In experiment [6] the target is Thyrotropin receptor (Homo sapiens) (UniProt P16473). The experiment is described as follows: qHTS assay to identify small molecule antagonists of the thyroid stimulating hormone receptor (TSHR) signaling pathway (AID 1259385; calls by dose curve; note: nearly all actives have a fitted effect of over 20% in size; note: potency is the fitted concentration of half-maximal effect). Put shortly:
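Antagonist mode: compound-treated TSHR-expressing HEK293 cells were stimulated with 1.5 ng/mL TSH (final) in presence of Ro20-1724 for 30 min at RT. HTRF cAMP detection after 1 h; each compound tested at 15 concentrations, triplicate.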

Experiment [7] in a line: qHTS assay to identify small molecule agonists of the estrogen receptor alpha (ER-alpha) signaling pathway in the presence of an antagonist - cell viability counter screen (AID 1259386).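 Note: series mostly up to about 92 µM; cells exposed to compounds for 22 h at 37 °C before the viability read; nearly all actives have a fitted effect of over 30% in size.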 Put shortly: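 Cell viability in VM7Luc4E2 cells (endogenous full-length ER-alpha) measured by CellTiter-Fluor fluorescence in the same wells as the luciferase screen. Cells pre-cultured 5 days in charcoal-stripped serum, then treated 22 h with compounds at 15 concentrations plus 10.0nM ICI-182,780.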

Experiment [8] concerns the target Progesterone receptor (Homo sapiens) (UniProt P06401). The experiment can be described thus: qHTS assay to identify small molecule agonists of the progesterone receptor (PR) signaling pathway (AID 1346784; calls by dose curve; note: nearly all actives have a fitted effect of over 30% in size). Put shortly: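 Beta-lactamase reporter read-out: after 16 hr compound treatment at 37C and a further 2 hr at room temperature with LiveBLAzer B/G FRET substrate, fluorescence was measured in PR-UAS-bla HEK 293T cells grown in 2% charcoal-stripped serum.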

The target is the same in experiment [9]. The experiment can be described thus: qHTS assay to identify small molecule antagonists of the progesterone receptor (PR) signaling pathway (AID 1346795; active = well fitted inhibition curve with a large enough effect in the signal ratio in the repeat runs, not every such curve was filed as active; the % refers to the signal ratio; note: potency is the fitted concentration of half-maximal effect). Put shortly: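 Read-out is fluorescence from the LiveBLAzer B/G FRET substrate, cleaved by a UAS-controlled beta-lactamase in PR-UAS-bla HEK293T cells after 16 hr exposure to compound plus 1 nM promegestone (final), followed by 2 hr at room temperature.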

Experiment [10] is described as follows: qHTS assay to identify small molecule antagonists of the progesterone receptor (PR) signaling pathway - cell viability counter screen (AID 1346798). Note: nearly all actives have a fitted effect of over 50% in size. Note: potency is the fitted concentration of half-maximal effect. Summed up: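 HEK293T PR-UAS-bla, 2% charcoal-stripped FBS; 4 hr pre-plate; cpd + R5020, 16 h 37C; LiveBLAzer read first; then CellTiter-Glo 30 min RT, luminescence.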
Experiment [11] can be described thus: qHTS assay to identify small molecule agonists of the progesterone receptor (PR) signaling pathway - cell viability counter screen (AID 1346799; calls by dose curve; note: nearly all actives have a fitted effect of over 45% in size; note: potency is the fitted concentration of half-maximal effect). Summed up:
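Luminescence from CellTiter-Glo, added after the beta-lactamase FRET read in the same wells, gave cytotoxicity in PR-UAS-bla HEK293T cells treated with compounds for 16 hr at 37C.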

Experiment [12] is described as follows: qHTS assay to identify small molecule antagonists of the TGF-beta/Smad signaling pathway - cell viability counter screen (AID 1346824). Note: nearly all actives have a fitted effect of over 50% in size. Summed up: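 Cytotoxicity counter-screen run in the same wells as the beta-lactamase Smad reporter read: CellTiter-Glo luminescence after 30 min at room temperature. HEK 293T SBE-bla cells had 5 hr compound exposure at 37 C with TGF-beta1 (0.25 ng/mL stock).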

The nature of experiment [13]: qHTS assay to identify small molecule agonists of the TGF-beta/Smad signaling pathway - cell viability counter screen (AID 1346829). Note: top concentration of the series differs between compounds; nearly all actives have a fitted effect of over 45% in size. Summed up: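 SBE-bla HEK 293T cells plated overnight, compound exposure 5 hr at 37 C. Viability read in the same wells by CellTiter-Glo luminescence after 30 min at room temperature, following the beta-lactamase read.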
A short description of experiment [14]: qHTS assay to identify small molecule agonists of the TGF-beta/Smad signaling pathway (AID 1346859; active = well fitted activation curve with a large enough effect in the signal ratio in the repeat runs, not every such curve was filed as active; the % refers to the signal ratio; note: series mostly up to about 77 µM). Put shortly:
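SBE-bla HEK 293T, 4,000 cells/well, plated o/n; cpd in DMSO, 5 hr, 37 C/5% CO2; B/G FRET substrate 2 hr RT; ex 405, em 460/530 nm.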

The target of experiment [15] is Thyrotropin-releasing hormone receptor (Homo sapiens) (UniProt P34981). The experiment is described as follows: qHTS assay to identify small molecule antagonists of the thyrotropin-releasing hormone receptor (TRHR) signaling pathway (AID 1346877; active = well fitted inhibition curve with a large enough effect in the repeat runs, not every such curve was filed as active; note: series mostly up to about 51 µM). Summed up:
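TRHR-expressing HEK293 cells loaded with calcium dye for 2 h at 37 C; compounds pre-incubated 5 min at room temperature before TRH challenge at 1 nM final. Intracellular calcium fluorescence read kinetically for 3 min; 15 concentrations in triplicate.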

For experiment [16] the target is unchanged. The experiment can be described thus: qHTS assay to identify small molecule agonists of the thyrotropin-releasing hormone receptor (TRHR) signaling pathway (AID 1346891; calls by dose curve; note: series mostly up to about 58 µM). Put shortly: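 Intracellular calcium rise, read as fluorescence every second for 3 min, served as the agonist signal in dye-loaded HEK293 cells expressing TRHR; each compound ran at 15 concentrations in triplicate.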

The nature of experiment [17]: Human pregnane X receptor (PXR) small molecule agonists, qHTS cell viability counter screen (AID 1346977). Note: nearly all actives have a fitted effect of over 50% in size. Note: potency is the fitted concentration of half-maximal effect. Put shortly: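 PXR-Luc HepG2, 2,000 cells/well, 5% charcoal-stripped FBS; 5hr settle; cpd 24hr, 37C/5% CO2; CellTiter-Fluor at 23hr, read 1hr later (fluorescence).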
The nature of experiment [18]: Caspase-3/7 induction in HepG2 cells by small molecules, qHTS assay (AID 1346978). Note: nearly all actives have a fitted effect of over 15% in size. Note: potency is the fitted concentration of half-maximal effect. Put shortly:
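Caspase-3/7 induction was measured by Caspase-Glo 3/7 luminescence (30 min, room temperature) after a 17 hr compound exposure of wild-type HepG2 cells seeded at 2,000 per well and pre-incubated 5 hr.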

Experiment [19] in a line: Caspase-3/7 induction in CHO-K1 cells by small molecules, qHTS cell viability counter screen (AID 1346979). Note: nearly all actives have a fitted effect of over 35% in size. Note: potency is the fitted concentration of half-maximal effect. Summed up: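 Cells (CHO-K1, wild type) are plated at 1,500 per well and incubated 5hr. Test compounds in DMSO are then pinned in, followed by 16hr at 37C and 5% CO2. Viability is read by CellTiter-Fluor fluorescence after 1hr.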

Chain of Thyrotropin-releasing hormone receptor (Homo sapiens) (P34981 whole entry, looked up): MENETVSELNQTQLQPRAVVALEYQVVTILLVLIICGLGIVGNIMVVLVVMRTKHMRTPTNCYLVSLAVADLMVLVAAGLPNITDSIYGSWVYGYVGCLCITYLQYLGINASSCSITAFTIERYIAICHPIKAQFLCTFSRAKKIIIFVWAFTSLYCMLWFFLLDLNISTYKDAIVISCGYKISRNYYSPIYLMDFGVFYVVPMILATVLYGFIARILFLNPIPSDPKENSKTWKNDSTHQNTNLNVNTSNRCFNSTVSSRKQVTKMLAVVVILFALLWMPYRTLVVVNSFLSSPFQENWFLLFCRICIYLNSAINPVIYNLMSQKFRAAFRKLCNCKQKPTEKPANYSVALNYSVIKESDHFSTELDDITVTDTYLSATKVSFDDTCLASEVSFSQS
Chain of Progesterone receptor (Homo sapiens) (P06401 whole entry, looked up): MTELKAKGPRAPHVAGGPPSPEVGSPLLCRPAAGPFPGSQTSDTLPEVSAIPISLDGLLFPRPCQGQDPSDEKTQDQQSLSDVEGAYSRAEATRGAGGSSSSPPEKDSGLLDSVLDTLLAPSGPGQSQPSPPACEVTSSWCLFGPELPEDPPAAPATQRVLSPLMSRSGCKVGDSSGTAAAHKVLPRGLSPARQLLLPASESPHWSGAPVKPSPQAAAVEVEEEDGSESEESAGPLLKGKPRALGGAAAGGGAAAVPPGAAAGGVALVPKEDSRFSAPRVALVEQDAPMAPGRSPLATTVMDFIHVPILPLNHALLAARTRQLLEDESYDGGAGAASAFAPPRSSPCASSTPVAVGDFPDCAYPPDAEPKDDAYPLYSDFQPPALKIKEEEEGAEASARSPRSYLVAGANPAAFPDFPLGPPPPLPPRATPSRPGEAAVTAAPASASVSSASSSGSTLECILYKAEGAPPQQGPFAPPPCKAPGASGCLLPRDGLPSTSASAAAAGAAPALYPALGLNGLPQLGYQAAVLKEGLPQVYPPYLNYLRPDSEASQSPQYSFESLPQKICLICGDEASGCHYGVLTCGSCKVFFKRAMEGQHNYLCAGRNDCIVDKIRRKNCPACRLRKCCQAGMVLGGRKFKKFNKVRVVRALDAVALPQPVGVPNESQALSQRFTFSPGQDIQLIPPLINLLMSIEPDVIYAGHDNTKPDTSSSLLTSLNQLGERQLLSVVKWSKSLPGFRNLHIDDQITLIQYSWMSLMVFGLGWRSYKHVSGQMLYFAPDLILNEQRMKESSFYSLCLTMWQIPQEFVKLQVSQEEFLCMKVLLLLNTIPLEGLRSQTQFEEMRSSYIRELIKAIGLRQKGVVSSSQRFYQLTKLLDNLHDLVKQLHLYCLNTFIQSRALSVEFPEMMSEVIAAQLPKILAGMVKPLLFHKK
Chain of Estrogen receptor (Homo sapiens) (P03372 whole entry, looked up): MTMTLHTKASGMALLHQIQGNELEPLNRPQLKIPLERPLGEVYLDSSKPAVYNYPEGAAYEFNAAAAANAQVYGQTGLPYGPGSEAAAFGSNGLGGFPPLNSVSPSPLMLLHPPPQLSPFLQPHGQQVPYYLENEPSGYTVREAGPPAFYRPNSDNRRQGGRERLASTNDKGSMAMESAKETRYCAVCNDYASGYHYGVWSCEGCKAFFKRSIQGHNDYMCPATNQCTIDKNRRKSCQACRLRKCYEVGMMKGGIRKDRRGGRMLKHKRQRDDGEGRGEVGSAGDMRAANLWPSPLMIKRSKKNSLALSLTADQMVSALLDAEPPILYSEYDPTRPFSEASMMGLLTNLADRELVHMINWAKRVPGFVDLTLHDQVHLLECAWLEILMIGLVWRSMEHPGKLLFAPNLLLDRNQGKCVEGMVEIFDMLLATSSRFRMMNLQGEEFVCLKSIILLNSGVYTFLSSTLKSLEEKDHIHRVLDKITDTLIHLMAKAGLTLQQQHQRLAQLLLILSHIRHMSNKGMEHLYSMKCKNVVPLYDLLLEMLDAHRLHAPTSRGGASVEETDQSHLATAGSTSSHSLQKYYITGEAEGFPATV
Chain of Thyrotropin receptor (Homo sapiens) (P16473 whole entry, looked up): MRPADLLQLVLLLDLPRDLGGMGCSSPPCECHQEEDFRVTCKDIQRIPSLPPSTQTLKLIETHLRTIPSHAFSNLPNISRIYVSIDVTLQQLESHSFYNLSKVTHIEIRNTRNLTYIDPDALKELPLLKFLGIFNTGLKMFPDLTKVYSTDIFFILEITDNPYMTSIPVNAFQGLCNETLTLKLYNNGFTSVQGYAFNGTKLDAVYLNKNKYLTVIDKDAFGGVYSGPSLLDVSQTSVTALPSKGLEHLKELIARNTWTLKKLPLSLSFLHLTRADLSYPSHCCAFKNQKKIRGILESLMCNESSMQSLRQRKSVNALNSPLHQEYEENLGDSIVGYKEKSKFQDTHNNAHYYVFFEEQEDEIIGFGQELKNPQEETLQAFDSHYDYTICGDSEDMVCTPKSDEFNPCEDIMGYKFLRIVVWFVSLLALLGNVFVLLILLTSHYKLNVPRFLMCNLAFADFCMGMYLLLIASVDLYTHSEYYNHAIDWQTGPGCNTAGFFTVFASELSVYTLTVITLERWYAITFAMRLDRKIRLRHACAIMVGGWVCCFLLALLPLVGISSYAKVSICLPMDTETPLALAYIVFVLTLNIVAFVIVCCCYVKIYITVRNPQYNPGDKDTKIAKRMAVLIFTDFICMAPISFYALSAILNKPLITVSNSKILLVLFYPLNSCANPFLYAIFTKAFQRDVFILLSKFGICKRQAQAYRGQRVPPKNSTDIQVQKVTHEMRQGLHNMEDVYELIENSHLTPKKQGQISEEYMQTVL

Take `O=P1(N(CCCl)CCCl)NCCCO1` (stereo not drawn): the Potency result in experiment [1], in experiment [2], in experiment [3], in [4], in experiment [5] and in experiment [6] was “inactive” throughout. The Potency entry in experiment [7], in experiment [8], in [9], in experiment [10], in [11] and in experiment [12] was “inactive” in each case. The Potency entry in experiment [13], in experiment [14], in experiment [15], in experiment [16], in experiment [17] and in experiment [18] was “inactive” throughout. Also, in experiment [19], the Potency entry was “inactive”.

On to `CCC[N+]1(C)CCCCC1`, for which the Potency entry in experiment [1], in experiment [2], in [3], in experiment [5], in experiment [6] and in experiment [8] was “inactive” throughout. Moreover, the Potency result in experiment [9], in experiment [10], in experiment [11], in [12], in [13] and in [14] was “inactive” each time. Moreover, the Potency result in [17], in experiment [18] and in [19] was “inactive” throughout.

Consider `Nc1ccc(Cl)cc1`, for which the Potency result in experiment [1], in [2], in experiment [4], in experiment [5], in experiment [6] and in experiment [8] was “inactive” in each case. Also, the Potency entry in experiment [10], in experiment [11], in experiment [12], in [13], in experiment [14] and in experiment [15] was “inactive” each time. For the same molecule, the Potency entry in [16], in experiment [17], in experiment [18] and in experiment [19] was “inactive” throughout.

For `Nc1ccc(-c2ccc(N)c(Cl)c2)cc1Cl`, the Potency result in experiment [1] was “inactive and 54.5 µM (active)”; in experiment [2], 30.6 µM (active); in [3] it was 61.1 µM (active); in [6], “inactive and 57 µM (active)”; in [17] it was 3.98 µM (active) and 54.5 µM (active); in [18] it was 13.8 µM (active). Further, the Potency in experiment [19] is 68.9 µM (active) and 1.43 µM (active) and 48.6 µM (active). Besides, the Potency entry in experiment [4], in experiment [5], in experiment [11], in experiment [12], in [13] and in experiment [14] was “inactive” in each case. Moreover, the Potency result in [15] and in experiment [16] was “inactive” each time.

Regarding `CCCCCCCCCCCC(=O)O`, the Potency result in [1], in experiment [3], in experiment [5], in [6], in [8] and in [9] was “inactive” in each case. The Potency entry in experiment [10], in [11], in experiment [12], in experiment [13], in experiment [14] and in [17] was “inactive” in each case. The Potency entry in experiment [18] and in experiment [19] was “inactive” each time. In experiment [2], the Potency is 43.3 µM (active).

`O=C(O)c1nc(Cl)ccc1Cl`: the Potency result in experiment [1], in experiment [2], in experiment [4], in experiment [5], in experiment [6] and in experiment [7] was “inactive” each time. The Potency entry in [8], in experiment [9], in experiment [10], in experiment [11], in experiment [12] and in experiment [13] was “inactive” each time. For the same molecule, the Potency entry in experiment [14], in experiment [17], in experiment [18] and in [19] was “inactive” throughout.

Consider `C=CCOC(Cn1ccnc1)c1ccc(Cl)cc1Cl` (stereo not drawn), for which the Potency in experiment [1] is 61.3 µM (active) and inactive; in experiment [2], 27.4 µM (active) and 24.3 µM (active); in experiment [3] it was 30.7 µM (active) and inactive; in [9] it was 6.13 µM (active) and 6.68 µM (active); in experiment [10], 24.4 µM (active) and 15.4 µM (active) and 11.9 µM (active); in experiment [11], 27.4 µM (active) and 21.7 µM (active) and 18.8 µM (active). Moreover, the Potency was 48.6 µM (active) in [17]; 48.7 µM (active) and 38.6 µM (active) in experiment [19]. Besides, the Potency result in [5], in experiment [6], in [8], in experiment [12], in [13] and in experiment [14] was “inactive” throughout. The Potency result in experiment [15], in [16] and in experiment [18] was “inactive” throughout.
